The supplement of paper PMC3656093
± gives the standard deviation of the averaged measurements. Whole data set: some 1,900 compounds, median “CD40L-induced NF-kB luciferase activity, plate-corrected, relative to DMSO (0) and IKK inhibitor VII (-100) controls” near 0.032, cut for the lowest 2% near -26. This is one part of a sample in which the lowest values are shown more often than they occur.

What follows are compounds tested on BL2-NFkB-Luc (assay: CD40L-induced NF-kB luciferase activity, plate-corrected, relative to DMSO (0) and IKK inhibitor VII (-100) controls (% normalized activity); higher = more NF-kB reporter activity (less inhibition)). Details: 9.4 µM; stimulus: tCD40L 64 ng/ml; 4.5 h.
Method: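 BL2 B cells with a stable NF-kB response-element luciferase reporter (BL2-NFkB-Luc), 384-well. Cells were pre-incubated with compound at 9.4 uM for 1 h at 37 C, then stimulated with 64 ng/ml trimerized CD40L for 4.5 h; luciferase was read with Steady-Glo. Signal was normalised per plate in Genedata (median DMSO neutral control = 0, median IKK inhibitor VII at 50 uM = -100) with Assay Median plate-pattern correction; duplicate plates.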

Point of comparison: Cc1cc(O)c(C(=O)Cc2csc(C)n2)c(O)c1, “CD40L-induced NF-kB luciferase activity” value 45.9 ± 3.3. Against it:
- COc1cc(OC)cc(C(C)=O)c1 — lower, -2.98 ± 1.2
- C=C1C2(C(=O)Nc3ccc(SC(F)F)cc3)CCC(C2)C1(C)C (stereo not drawn) — lower, 1.47 ± 2.7
- N#C/C(=C/c1ccccc1)C(=O)NCc1ccccc1 — lower, -1.8 ± 1.4
- Cc1ccc(C(=O)COC(=O)c2cnccn2)cc1[N+](=O)[O-] — lower, 0.896 ± 2.4
- CCOc1ccccc1C(=O)NCCC(=O)O — lower, -1.43 ± 3.9
- Cc1cccc(N2C(=O)C3C(c4ccccc4)OC4(C(=O)c5ccccc5C4=O)C3C2=O)c1 (stereo not drawn) — lower, -0.286 ± 0.72
- COc1ccc(CN(CCC(c2ccc(F)cc2)C2CCOC(C)(C)C2)C(=O)c2ccco2)cc1 (stereo not drawn) — lower, -4.2 ± 3.9
- CC(=O)OC1c2c(ccc3ccc(=O)oc23)OC(C)(C)C1OC(=O)CC(C)C (stereo not drawn) — lower, -3.56 ± 6.5
- CC1/C(=C\c2ccc(Cl)cc2)C(=O)C2CC1C2(C)C (stereo not drawn) — lower, 3.76 ± 2.7
- COC(=O)c1ccc(NC(=O)C23CCC(C)(C(=O)O2)C3(C)C)cc1 (stereo not drawn) — lower, -0.16 ± 13
- COc1cccc(NC(=O)C2CC(=O)OC23CCOC(C)(C)C3)c1 (stereo not drawn) — lower, 4.32 ± 4.7
- CC1CNCCN1S(=O)(=O)c1cccc2cnccc12 (stereo not drawn) — lower, -26.1 ± 6.3
- O=C1c2ccccc2C2(c3ccccc3)NCCN12 (stereo not drawn) — lower, 1.37 ± 7
- Cc1ccccc1C(=O)Oc1ccc(Sc2ccc(O)cc2)cc1 — lower, 2.2 ± 3.6
- O=C(NCCc1c[nH]c2ccccc12)OCCSS(=O)(=O)O — lower, 0.55 ± 1.4
- CCOCC(=O)Nc1ccccc1C(=O)N1CCOCC1 — lower, -5 ± 1
- Cn1nc(-c2ccccn2)nc2c(=O)n(C)c(=O)nc1-2 — lower, -19.1 ± 0.82
- Cn1nc(-c2ccc(Cl)cc2)nc2c(=O)n(C)c(=O)nc1-2 — lower, -95.22 ± 0.55
- Cn1c(=O)[nH]c2nnc(-c3ccc(Cl)c(Cl)c3)nc2c1=O — lower, 25.5 ± 4.7
- O=C1[C@@H]2CSCN2C(=O)CN1Cc1ccc(F)cc1 — lower, -0.473 ± 5.9
- COc1ccc(NC(=S)N2CCN(CCN3C(=O)c4cccc5cccc(c45)C3=O)CC2)cc1 — lower, 1.19 ± 0.65
- O=C(c1cccc2ccccc12)C1CCCN(C(=O)CCN2CCCO2)C1 (stereo not drawn) — lower, 2.54 ± 2
- CC(=O)O[C@H]1C(=O)[C@@]2(C)[C@H]([C@H](OC(=O)c3ccccc3)[C@]3(O)C[C@H](OC(=O)[C@H](O)C(NC(=O)c4ccccc4)c4ccccc4)C(C)=C1C3(C)C)[C@]1(OC(C)=O)CO[C@@H]1C[C@@H]2O (stereo partly drawn) — lower, -33.4 ± 1.3
- CC(C)C1CC(CCNCc2ccc(N(C)C)cc2)(c2ccccc2)CCO1 (stereo not drawn) — lower, -4.73 ± 11
- N/C(=N\OC(=O)c1cccc(Br)c1)c1ccncc1 — lower, 2.67 ± 0.79
- COc1ccc(C2=CC(=O)C=CC2=O)cc1 — lower, -5.93 ± 5.3
- CCOc1ccc(C(=O)N2CCCC2C(=O)O)cc1 (stereo not drawn) — lower, 2.22 ± 8
- CC(=O)O[C@H]1CC[C@H]2[C@@H]3CCc4cc(O)ccc4[C@H]3CC[C@]12C — lower, -3.39 ± 3.8
- CCOC(=O)C(=O)N1CCN(c2ccccc2OC)CC1 — lower, -1.99 ± 1.9
- CCOC(=O)C(=Cc1ccccc1OC)C(=O)OCC — lower, -29 ± 6.1
- COc1ccccc1/C=C/C(=O)OCCN1CCOCC1 — lower, 2.92 ± 4.6
- CCCC1O[C@@H]2C[C@H]3[C@@H]4CCC5=CC(=O)C=C[C@]5(C)[C@H]4[C@@H](O)C[C@]3(C)[C@]2(C(=O)CO)O1 (stereo partly drawn) — lower, -26 ± 0.65
- C[C@]12CCC(=O)C=C1CC[C@@H]1[C@@H]2C(=O)C[C@@]2(C)[C@H]1CC[C@]2(O)C(=O)CO — lower, -6.47 ± 2
- CC1(C)O[C@@H]2C[C@H]3[C@@H]4C[C@H](F)C5=CC(=O)CC[C@]5(C)[C@H]4[C@@H](O)C[C@]3(C)[C@]2(C(=O)CO)O1 — lower, -21.3 ± 0.59
- CC(=O)OCC(=O)[C@@]1(O)CC[C@H]2[C@@H]3CCC4=CC(=O)C=C[C@]4(C)[C@H]3[C@@H](O)C[C@@]21C — lower, -43.8 ± 2.2
- C[C@]12CCC(=O)C=C1CC[C@@H]1[C@@H]2[C@@H](O)C[C@@]2(C)[C@H]1CC[C@]2(O)C(=O)COC(=O)CCC(=O)O — lower, -23.2 ± 7.1
- C[C@]12CCC(=O)C=C1CC[C@@H]1[C@@H]2CC[C@@]2(C)[C@H]1CC[C@]2(O)C(=O)CO — lower, -8.87 ± 3.8
- C[C@H]1C[C@@H]2[C@H]([C@@H](O)C[C@@]3(C)[C@H]2CC[C@]3(O)C(=O)CO)[C@@]2(C)C=CC(=O)C=C12 — lower, -35.94 ± 0.26
- C[C@]12C=CC(=O)C=C1CCC1C3CC[C@](O)(C(=O)CO)[C@@]3(C)CC3OC312 (stereo partly drawn) — lower, -7.42 ± 5.5
- C[C@]12CCC(=O)C=C1[C@H](O)C[C@@H]1[C@@H]2[C@@H](O)C[C@@]2(C)[C@H]1CC[C@]2(O)C(=O)CO — lower, -8.7 ± 4.6
- CC(=O)[C@@]1(O)CC[C@H]2[C@@H]3CCC4=CC(=O)CC[C@]4(C)[C@H]3[C@@H](O)C[C@@]21C — lower, -12.9 ± 3.2
- CC(=O)OCC(=O)[C@@]1(O)CC[C@H]2[C@@H]3CCC4=CC(=O)CC[C@]4(C)[C@H]3[C@@H](O)C[C@@]21C — lower, -31.1 ± 6.7
- CCOc1cc(C=O)ccc1OCCSc1ccc(C)cc1 — lower, 8.64 ± 2
- CCC(C)NCCOCCOc1ccc(Cl)c2ccccc12 (stereo not drawn) — lower, -3.83 ± 0.8
- COc1ccc2oc(=O)c(-c3nc(C)cs3)cc2c1 — higher, 82.6 ± 9.2
- Cc1ccc2c(c1)c(=O)c1c3n2CCN(C(=O)CCl)C3CC1 (stereo not drawn) — lower, -2.91 ± 2.5
- CC1(C)Cc2ccccc2-c2nc(-c3ccccc3)oc(=O)c21 — lower, 2.15 ± 0.84
- O=C(c1ccc([N+](=O)[O-])cc1)N1CCSC1c1ccccc1Cl (stereo not drawn) — lower, 4.04 ± 5
- CN(C)CCOc1ccccc1Cc1ccccc1 — lower, 0.196 ± 5
- O=C(NC1CCCCC1)c1cc2nc(-c3ccco3)cc(C(F)(F)F)n2n1 — lower, 1.55 ± 1.8
- CC(C)Oc1ccc(C2CC(=O)N(c3ccc(C(=O)O)cc3)C2=O)cc1 (stereo not drawn) — lower, -3.94 ± 6.9
- O=C(NCc1ccc(N2CCCC2=O)cc1)c1cccc(Cl)c1 — lower, 0.303 ± 1.9
- CCNC(=O)c1c(N)sc2c1CCCCC2 — lower, 2.16 ± 2.4
- CC(C)OC(=O)c1ccc(NC(=O)c2cncc(Br)c2)cc1 — lower, 4.22 ± 5
- CCOc1cc(C)cc2oc(=O)cc(-c3ccccc3)c12 — lower, 3.93 ± 4.9
- COc1cc(NC(=O)COc2ccccc2)c(OC)cc1NC(C)=O — lower, 2.35 ± 11
- CCC(=O)c1ccc(OCc2ccc(C(=O)OC)cc2)cc1 — within error, 47.3 ± 2.2
- COc1ccc(C(=O)NCc2cccnc2)cc1 — lower, -2.51 ± 0.59
- COc1ccc(OCc2cccc(C(=O)NN)c2)cc1 — lower, -59.1 ± 2.2
- CC(=O)[C@H]1CC[C@H]2[C@@H]3CCC4=CC(=O)CC[C@]4(C)[C@H]3[C@H](O)C[C@]12C — lower, -10.6 ± 14
- C=C(C)c1nc2cc(OC)c(OC)cc2c(=O)o1 — lower, -30.6 ± 9.3
- COc1cc2nc(-c3ccccc3)nc(N3CCCC3)c2cc1OC — lower, 14.1 ± 1.1
